Compounds with a hit are over-represented: about 5.7% of the library has one in this group of screens.
HT1080 IDH1KD tx: qHTS for induction of synthetic lethality in tumor cells producing 2HG: qHTS for the HT-1080-IDH1KD cell line | 360,000 tested, 2% active | Potency, µM (doses to about 46.1 µM), most hits filed as cytotoxic | HT-1080 IDH1 knockdown viability, ATP luminescence, 48 h
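Cytotoxicity counter-line: IDH1KD HT-1080, 48 h, CellTiter-Glo. Curves classed by r2, magnitude and activity.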
HT1080NT lethal: qHTS for induction of synthetic lethality in tumor cells producing 2HG: qHTS for the HT-1080-NT fibrosarcoma cell line | HT-1080-NT fibrosarcoma viability, CellTiter-Glo ATP luminescence, 48 h | Potency, µM (titrated, usually from 46.1 µM), most hits filed as cytotoxic | 360,000 tested, 1.6% active;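 further: NT is the 2HG producing partner of a matched IDH1 knockdown line; nearly all actives have a fitted effect of over 55% in size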
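Viability by CellTiter-Glo luminescence after 48 h compound exposure at 37C of HT-1080-NT cells (750/well, RPMI, 5% FBS). % activity scaled between DMSO wells and medium-only wells, then curve-fitted and categorized by curve class.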
KB-V1 MDR tox: qHTS assay for MDR1-selective chemotherapeutics: Primary screen using the drug-selected MDR subline cells KB-V1; KB-V1 MDR cells viability, CellTiter-Glo, 72 h; Potency, µM (series often up to 46.1 µM), usual class: cytotoxic; 400,000 tested, 3.4% active; AID 1347076, 2019; further: nearly all actives have a fitted effect of over 60% in size
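KB-V1 MDR subline cells in DMEM (phenol-red free, 10% FBS) exposed to compounds in qHTS concentration series for 72 h at 37 degrees C. Viability read by CellTiter-Glo luminescence; concentration-effect curves fitted after normalization and correction.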
KB-3-1 cytotox: qHTS assay for MDR1-selective chemotherapeutics: Primary screen using the parental adenocarcinoma cell KB-3-1; KB-3-1 viability, CellTiter-Glo ATP luminescence, 72 h; Potency, µM (series often up to 46.1 µM), usual class: cytotoxic; 400,000 tested, 1.4% active; AID 1347075, 2019; further: nearly all actives have a fitted effect of over 60% in size
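Screening of KB-3-1 cells (DMEM, 10% FBS, phenol-red free) ran from lowest to highest compound concentration; after 72 h at 37 °C viability was read luminescently and curves fitted.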
Hits are given with their value; n = inactive; u = inconclusive; x = not tested or not shown. The call rests on the fitted dose curve; in most records, active means well fitted curve in the direction sought with a large enough effect; inconclusive means small, poorly fitted or top-dose-only effect, or another doubt; inactive means no such curve, though single readings can be large; an effect the other way counts as inactive or inconclusive.

SMILES	HT1080 IDH1KD tx	HT1080NT lethal	KB-V1 MDR tox	KB-3-1 cytotox
COc1cc2c(cc1OC)C(C1C(=O)CC(C)(C)CC1=O)N(C(=O)CCl)CC2 (stereo unspecified)	n	n	n	n
CCCC1S/C(=N/N=C/c2ccc(OC)cc2)N(Cc2ccc(OC)cc2)C1=O (stereo unspecified)	n	n	16µM	n
COc1ccc(-n2ccnc(NCc3cccs3)c2=O)cc1OC	x	x	n	n
Cc1cc(Oc2ccccc2F)nc(NCc2ccccc2)n1	n	n	u	u
CCN(CC)S(=O)(=O)c1cccc(NC(=O)C(=O)c2c(-c3ccccc3)cc3ccccn23)c1	n	n	3.3µM	n
Cc1ccc(-n2c(SCC(=O)NCc3ccco3)nnc2-c2cccnc2)c(C)c1	n	n	21µM	n
Cc1ccc(C)c(NC(=S)NCc2ccc3[nH]c4c(c3c2)CCCC4)c1	n	u	u	u
CCOc1ccc2c(c1)sc(N)[n+]2Cc1cc(C)cc2cccnc12	3.3µM	6.5µM	1.3µM	2.6µM
COc1cc(Cl)cc(/C=N\NC(=O)c2ccc3c(c2)OCO3)c1O	9.2µM	9.2µM	u	n
Brc1ccc(-c2nnc(-c3ccccc3)c(N3CCSCC3)n2)cc1	n	n	u	n
CCc1nnc(NC(=O)C2Cc3ccccc3CN2S(=O)(=O)c2c(C)c(C)cc(C)c2C)s1 (stereo unspecified)	u	n	10µM	n
CCC(=O)c1ccc(OCC(=O)Nc2cccc(S(=O)(=O)N(C)c3ccccc3)c2)cc1	n	n	n	n
CC(Oc1ccc(Br)cc1)C(=O)Nc1cc(Cl)ccc1N1CCN(C)CC1 (stereo unspecified)	21µM	13µM	u	u
C=C(NNC(C)=O)c1ccc(O)cc1	x	x	n	u
CC(C)c1ccccc1NC(=O)C(Cc1c[nH]c2ccccc12)NC(=O)OC(C)(C)C (stereo unspecified)	x	x	n	n
CSc1ccc2c(c1)C(N1CCN(C)CC1)Cc1ccccc1S2 (stereo unspecified)	20.6µM	25.9µM	n	n
Cc1ccccc1CNC(=O)CN1CCSc2ccccc21	x	x	u	n
CNc1snc(C)c1C(=O)OCC(=O)Nc1ccc(C)cc1F	n	n	11.6µM	n
CN(C(=O)COC(=O)/C=C/c1cccc([N+](=O)[O-])c1)C1CCS(=O)(=O)C1 (stereo unspecified)	16µM	23µM	n	u
CCCCOc1ccc(NC2=NC3(CCCCC3)N=C(N)N2)cc1	u	u	n	15µM
CCc1nn(C(C)C(=O)N2CCN(c3cccc(C(F)(F)F)c3)CC2)c(=O)c2cc3occc3n12 (stereo unspecified)	x	x	8.2µM	13µM
Cc1ccc(N2C(=O)CSC23C(=O)N(CC(=O)Nc2ccccc2F)c2ccccc23)cc1C (stereo unspecified)	x	x	u	n
CNC(=O)COc1ccccc1C(=O)Nc1ccccc1	x	x	n	u
CCc1ccc2ncc3c(-c4ccccc4)nn(-c4ccccc4)c3c2c1	x	x	n	n
Cc1cccnc1NC(=O)c1c(O)c2ccccc2n(C)c1=O	n	u	7.3µM	n
SMILES	HT1080 IDH1KD tx	HT1080NT lethal	KB-V1 MDR tox	KB-3-1 cytotox
CCn1c(SCC(=O)Nc2oc(-c3ccccc3)c(-c3ccccc3)c2C#N)nnc1-c1ccco1	n	n	u	n
COc1ccc(Nc2nnc(-c3ccc(N4CCOCC4)c([N+](=O)[O-])c3)c3ccccc23)cc1	n	n	16µM	n
COc1cc(-c2ccno2)ccc1S(=O)(=O)N1CCN(c2cccc(Cl)c2)CC1	x	x	n	n
O=C(c1ccc(C(F)(F)F)cc1)N1CCN(c2ccc(N3CCOCC3)nn2)CC1	n	n	16µM	n
Cc1cc(C)c(NC(=O)C2CCN(c3nn4c(=O)cc(C)nc4s3)CC2)c(C)c1	x	x	n	n
Nc1nc(Sc2ccc([N+](=O)[O-])c3nonc23)c2[nH]cnc2n1	1.8µM	4.6µM	u	2.1µM
O=C(NCc1ccco1)c1sc(=S)n2c1[nH]c(=O)c1ccccc12	u	n	21µM	u
CC(CCc1ccccc1)NC(=O)c1ccc(NC(=O)c2ccc(Cl)cc2Cl)cc1 (stereo unspecified)	u	u	n	n
CCOc1ccccc1/C=N/Nc1ccnc(=O)[nH]1	n	n	n	n
Cc1cc(C(=O)CSc2nc3ccccc3[nH]2)c(C)n1Cc1ccco1	u	u	2.1µM	u
CCOc1ccc2nc(N3CCCC(C(=O)NCCc4ccc(OC)cc4OC)C3)sc2c1 (stereo unspecified)	x	x	n	n
O=C(NNC(=O)c1ccc(SCC2CCCO2)c([N+](=O)[O-])c1)c1ccc(Cl)c([N+](=O)[O-])c1 (stereo unspecified)	u	u	n	n
CC1CN(Cc2nc3c(c(=O)[nH]c(=O)n3C)n2CCCc2ccccc2)CC(C)O1 (stereo unspecified)	n	n	3.3µM	n
CCc1nnc(NC(=O)c2ccc(COc3ccc(C)cc3)o2)s1	n	n	n	n
O=C(NC(Cc1c[nH]c2ccccc12)C(=O)Nc1ccc(OC(F)(F)F)cc1)c1cccs1 (stereo unspecified)	21µM	u	u	12µM
O=C(CCc1ccccc1)Nc1ccc(Cl)cn1	2.9µM	5.8µM	u	5.8µM
Cc1cnc(NC(=O)CSc2nnc(Cc3ccccc3)o2)s1	4.5µM	4.5µM	n	n
COc1ccc(-c2nc3c(c(=O)[nH]c(=O)n3Cc3ccccc3)n2C)cc1	n	n	n	n
COC(=O)c1[nH]c2c(c1C)C(=O)CC(c1ccc(C)cc1)C2 (stereo unspecified)	n	n	u	u
CCOCCCNC(=O)C(=O)Nc1c2c(nn1-c1ccc(OC)cc1)CSC2	x	x	n	n
CC(=O)NC(c1cc(Cl)c2cccnc2c1O)C1CC1 (stereo unspecified)	x	x	16µM	n
COc1ccc(S(=O)(=O)N2CCCCC2c2cc(C(=O)Nc3ccc(OC)cc3C)no2)cc1 (stereo unspecified)	n	n	n	18µM
COc1ccc(Nc2nc(N)c(C(=O)c3ccc(F)cc3)s2)cc1	1.8µM	u	1.3µM	u
O=C(Nc1cccnc1)c1ccc(COc2ccccc2Br)o1	10µM	4.5µM	u	16µM
Cc1ccc(C)c(Cn2c3ccccc3c3cnn(CC(=O)NC4CCCCCC4)c(=O)c32)c1	x	x	n	n
COCCCn1c(SCc2ccccc2F)nc2c(sc3ccccc32)c1=O	x	x	n	n
CCCCS(=O)(=O)/C=C\C=C/S(=O)(=O)CCCC	u	6.5µM	n	7.3µM
O=C1C(=Cc2ccc(Cl)cc2)Cc2ccccc21	n	n	n	n
CN(CC1COc2ccccc2O1)C(=O)c1cccc(S(=O)(=O)N2CCCC2)c1 (stereo unspecified)	u	n	8.2µM	n
COc1ccc(OC)c2[nH]c(=O)c(CCNS(=O)(=O)c3ccccc3)cc12	n	n	16.4µM	n

Screening data: PubChem, National Center for Advancing Translational Sciences (NCATS)
